Sampled rows, rich in hits. Any-hit rate of the full collection: about 3.4%.
FBW7 act: FBW7 E3 ligase activators, primary screen, biochemical, AlphaScreen, human; AlphaScreen FBW7–phospho-cyclin E peptide binding, activator screen; normalized activity (activation), % at 26.1 µM; hit rate 0.13% among 650,000; AID 1259310, 2017; in the data active = normalized activity above about 1.9%;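 also: purified mutant Fbw7 with reduced substrate affinity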
GPR151 ag: activators of human GPR151, primary screen, cell-based, PathHunter beta-arrestin, luminescence. G-protein coupled receptor 151 (Homo sapiens), Q8TDV0. PathHunter beta-arrestin GPR151 cells. activation, % at 11.2 µM. hit rate 1% among 650,000; in the data active = activation above about 4.9%;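 also: 0% = median of compound wells and 100% = cells with positive control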
Target sequence (Q8TDV0 whole entry, looked up): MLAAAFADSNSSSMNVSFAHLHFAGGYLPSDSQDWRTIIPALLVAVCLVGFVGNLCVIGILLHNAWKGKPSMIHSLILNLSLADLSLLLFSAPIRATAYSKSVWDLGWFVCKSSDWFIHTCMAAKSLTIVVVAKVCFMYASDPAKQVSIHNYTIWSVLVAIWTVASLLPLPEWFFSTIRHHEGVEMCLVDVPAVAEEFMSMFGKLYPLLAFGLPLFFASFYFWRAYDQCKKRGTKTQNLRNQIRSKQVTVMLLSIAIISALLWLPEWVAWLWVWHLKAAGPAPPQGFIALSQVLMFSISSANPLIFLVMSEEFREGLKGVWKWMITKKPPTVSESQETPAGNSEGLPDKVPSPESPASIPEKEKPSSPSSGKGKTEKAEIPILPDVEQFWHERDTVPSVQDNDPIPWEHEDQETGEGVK
TEAD-YAP block: TEAD-YAP interaction inhibition, primary screen, TEAD-YAP interaction inhibitor project, luminescence, HEK-TIYL cells | TEAD-Gal4/YAP UAS-luciferase luminescence | inhibition, % at 9.12 µM | hit rate 1.4% among 640,000 | AID 1259422, 2018; in the data active = inhibition above about 32%;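 also: 0% = median of test compound wells and 100% = reference inhibitor wells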
MITF inh: MITF inhibitors, primary screen, biochemical, AlphaScreen, human; Microphthalmia-associated transcription factor (Homo sapiens), O75030; AlphaScreen MITF homodimerization, bead proximity signal; inhibition, % at 2.6 µM; hit rate 0.91% among 650,000; AID 1259374, 2018; in the data active = inhibition above about 50%;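 also: 0% = vehicle wells with protein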
MITF inh conf: MITF inhibitors, retest of hits, confirmation, biochemical, AlphaScreen, triplicate | AlphaScreen MITF homodimerization, biotin/His-MITF beads | hit rate 16% among 4,700 | inhibition, % at 2.6 µM | shares compounds with MITF inh | AID 1259372, 2018;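 active = inhibition above a cutoff derived from the DMSO control wells, cut at about 28% in these data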;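 also: 0% = MITF dimer wells with DMSO only; inhibitors lower the bead chemiluminescence by keeping MITF from dimerizing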
AS interf ctr: AlphaScreen optical interference compounds, counter-screen for MITF inhibitor project, biochemical, triplicate; shares compounds with MITF inh; hit rate 7.6% among 4,700; LysRS AlphaScreen counterscreen, signal interference; inhibition, % at 2.6 µM; AID 1259376, 2018;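 active = inhibition above a cutoff derived from the DMSO control wells, cut at about 30% in these data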
* marks the source's active call; other numbers are inactive results; ! = not active in a repeat.

Results for CN1CCC2(CC1)CC(N)c1ccccc1O2 (stereo not drawn) ?
FBW7 act: 0; GPR151 ag: 0; TEAD-YAP block: -6; MITF inh: 7

Results for O=C(c1ccc2nc(-c3cccs3)c(-c3cccs3)nc2c1)N1CCC2(CC1)OCCO2 ?
FBW7 act: 0; GPR151 ag: 0; TEAD-YAP block: 11; MITF inh: 2

Results for COc1ccccc1CN1CCN(C(C)C)CC1 ?
FBW7 act: 0; GPR151 ag: 1; TEAD-YAP block: -10; MITF inh: 67*; MITF inh conf: 9; AS interf ctr: 9

What do the screens show for `COc1c2c(cc3c1C(O)N(C)CC3)OCO2` (stereo not drawn)?
FBW7 act: 0; GPR151 ag: -1; TEAD-YAP block: 1; MITF inh: 14

What do the screens show for `Cc1cccc(-n2c(/C=C/c3ccc(N(C)C)cc3)nc3ccccc3c2=O)c1`?
FBW7 act: 1; GPR151 ag: 1; TEAD-YAP block: 2; MITF inh: -15

Results for CC(C)N1CCN(Cc2ccccc2Cl)CC1 ?
FBW7 act: 0; GPR151 ag: 1; TEAD-YAP block: 5; MITF inh: 73*; MITF inh conf: -12; AS interf ctr: -2

How did COc1ccccc1OCC(=O)N1CCN(Cc2nc3ccccc3[nH]2)CC1 do in these assays?
FBW7 act: -1; GPR151 ag: 3; TEAD-YAP block: -13; MITF inh: 75*; MITF inh conf: 8; AS interf ctr: 22

How did COc1ccc(CN2CCN(CCO)CC2)cc1Br do in these assays?
FBW7 act: 0; GPR151 ag: -1; TEAD-YAP block: -2; MITF inh: 77*; MITF inh conf: 5; AS interf ctr: -2

What do the screens show for `CN1CCN(c2cccc3c2C(=O)c2ccccc2C3=O)CC1`?
FBW7 act: 0; GPR151 ag: 0; TEAD-YAP block: 37*; MITF inh: 7

How did Cc1cccc(OCC(=O)N2CCN(Cc3ccc(Br)cc3)CC2)c1 do in these assays?
FBW7 act: 0; GPR151 ag: 2; TEAD-YAP block: 7; MITF inh: 70*; MITF inh conf: 11; AS interf ctr: 9

What do the screens show for `COc1ccccc1CCNCc1ccccc1OC`?
FBW7 act: 0; GPR151 ag: 0; TEAD-YAP block: -7; MITF inh: 52*; MITF inh conf: 2; AS interf ctr: -8

How did CCOC(=O)C1=C(N)OC2=C(C(=O)CC(C)(C)C2)C12C(=O)Nc1ccc(Br)cc12 (stereo not drawn) do in these assays?
FBW7 act: 0; GPR151 ag: 3; TEAD-YAP block: 4; MITF inh: 10

Results for Cc1cc(C=C2C(=O)NC(=S)NC2=O)c(C)n1-c1cccc(F)c1 ?
FBW7 act: 0; GPR151 ag: 3; TEAD-YAP block: 5; MITF inh: 17

What do the screens show for `COc1ccccc1CN1CCN(Cc2ccc(C)cc2)CC1`?
FBW7 act: 0; GPR151 ag: 0; TEAD-YAP block: 8; MITF inh: 76*; MITF inh conf: 3; AS interf ctr: 8

How did CCc1ccc(CN2CCN(Cc3ccccc3C)CC2)cc1 do in these assays?
FBW7 act: 0; GPR151 ag: 2; TEAD-YAP block: 4; MITF inh: 65*; MITF inh conf: 3; AS interf ctr: 11

How did CCN1CCN(Cc2cc(OC)ccc2O)CC1 do in these assays?
FBW7 act: 0; GPR151 ag: 0; TEAD-YAP block: 6; MITF inh: -6

What do the screens show for `CC(C)N1CCN(Cc2ccccc2C(F)(F)F)CC1`?
FBW7 act: 0; GPR151 ag: 0; TEAD-YAP block: 6; MITF inh: 61*; MITF inh conf: -7; AS interf ctr: -6

Results for Cc1noc(C)c1CC(=O)N1CCCC(N2CCOCC2)C1 (stereo not drawn) ?
FBW7 act: 0; GPR151 ag: 1; TEAD-YAP block: 2; MITF inh: -1

How did Cc1ccccc1CN1CCN(Cc2ccccc2[N+](=O)[O-])CC1 do in these assays?
FBW7 act: 0; GPR151 ag: 0; TEAD-YAP block: -7; MITF inh: 61*; MITF inh conf: 2; AS interf ctr: -3

How did CCOC(=O)c1ccc(NC(=O)CCc2nc(C3=CCN(C)CC3)no2)cc1 do in these assays?
FBW7 act: 3.4*; GPR151 ag: 1; TEAD-YAP block: 12; MITF inh: 62*; MITF inh conf: 69*; AS interf ctr: 38*

What do the screens show for `c1nc(N2CCN3CCCC3C2)c2[nH]cnc2n1` (stereo not drawn)?
FBW7 act: 0; GPR151 ag: 4; TEAD-YAP block: -11; MITF inh: 3

What do the screens show for `CN1CCN(Cc2ccccc2F)CC1`?
FBW7 act: 0; GPR151 ag: 0; TEAD-YAP block: 9; MITF inh: 52*; MITF inh conf: 1; AS interf ctr: 1

Results for CC(=O)O/N=C1/C(=C\c2ccccc2OC(C)=O)N2CCC1CC2 ?
FBW7 act: 0; GPR151 ag: 0; TEAD-YAP block: 4; MITF inh: 10

What do the screens show for `Cc1c(Cl)cccc1NC1=NCC(C)S1` (stereo not drawn)?
FBW7 act: 0; GPR151 ag: 0; TEAD-YAP block: 14; MITF inh: -5

What do the screens show for `CCC(C)N1CCN(Cc2ccccc2F)CC1` (stereo not drawn)?
FBW7 act: 0; GPR151 ag: 0; TEAD-YAP block: -1; MITF inh: 75*; MITF inh conf: -2; AS interf ctr: 0

Results for NC(=O)OCCCc1ccccc1 ?
FBW7 act: 0; GPR151 ag: 2; TEAD-YAP block: -10; MITF inh: -4

What do the screens show for `O=C1C[N+]2(CC(=O)N3c4ccccc4Sc4ccccc43)CCC1CC2`?
FBW7 act: 0; GPR151 ag: 0; TEAD-YAP block: -1; MITF inh: 9

How did O=C(COc1ccccc1)N1CCN(Cc2cccnc2)CC1 do in these assays?
FBW7 act: 0; GPR151 ag: 0; TEAD-YAP block: 1; MITF inh: 81*; MITF inh conf: 9; AS interf ctr: 18

What do the screens show for `CCOc1ccc(CN(CCc2ccc3c(c2)OCO3)Cc2ccccc2)cc1`?
FBW7 act: 0; GPR151 ag: 2; TEAD-YAP block: -4; MITF inh: 15

How did CCC(C)N1CCN(Cc2ccccc2C)CC1 (stereo not drawn) do in these assays?
FBW7 act: 0; GPR151 ag: 0; TEAD-YAP block: 3; MITF inh: 83*; MITF inh conf: 15; AS interf ctr: 21

How did Cc1[nH]c2c(C)ccc(F)c2c1CCN do in these assays?
FBW7 act: 0; GPR151 ag: 3; TEAD-YAP block: -19; MITF inh: -9
